# High-throughput results (PubChem BioAssay)
# PLK1 PBD inh – PLK1 (human) polo-box domain binding inhibition; Plk1 PBD binding of FITC phosphopeptide, fluorescence polarization; Potency, µM, hits mostly inhibitors; actives 2.8% (n = 360,000); AID 720504; note: series mostly up to about 57 µM; nearly all actives have a fitted effect of over 65% in size
# Target sequence (P53350 whole entry, looked up, the tested form may be a part): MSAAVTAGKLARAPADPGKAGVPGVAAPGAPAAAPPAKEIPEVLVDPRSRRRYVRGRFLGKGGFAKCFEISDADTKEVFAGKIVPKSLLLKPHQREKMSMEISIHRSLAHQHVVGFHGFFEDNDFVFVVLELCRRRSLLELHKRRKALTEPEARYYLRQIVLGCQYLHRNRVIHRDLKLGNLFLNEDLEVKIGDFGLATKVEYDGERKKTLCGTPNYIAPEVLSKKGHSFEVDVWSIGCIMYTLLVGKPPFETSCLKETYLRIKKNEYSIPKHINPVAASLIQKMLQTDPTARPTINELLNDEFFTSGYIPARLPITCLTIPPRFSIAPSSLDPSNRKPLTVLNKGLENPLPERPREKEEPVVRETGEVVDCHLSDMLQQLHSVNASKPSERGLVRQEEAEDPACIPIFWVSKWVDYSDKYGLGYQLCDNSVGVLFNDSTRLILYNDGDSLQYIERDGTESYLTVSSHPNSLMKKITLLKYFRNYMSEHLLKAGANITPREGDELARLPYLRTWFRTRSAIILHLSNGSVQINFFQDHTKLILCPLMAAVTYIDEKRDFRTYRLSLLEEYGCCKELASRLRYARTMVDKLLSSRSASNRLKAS
# G9a block – blocks human histone lysine methyltransferase G9a; actives 8.8% (n = 350,000); G9a H3K9 monomethylation, AlphaScreen, 2 h; Potency, µM (highest dose often 102 µM), usual class: inhibitors; note: nearly all actives have a fitted effect of over 75% in size
#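 Methyltransferase reactions run at room temperature for 2 h (20 nM enzyme, 500 nM biotin-H3K9 peptide, 20 uM SAM) after a 15 min compound preincubation; product detected by AlphaScreen beads and anti-H3K9me1 antibody.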
# BAZ2B block – BAZ2B (human) inhibition; AID 504333; Potency, µM (doses to about 114 µM), most hits filed as inhibitors; actives 4.4% (n = 360,000); Q9UIF8; AlphaScreen BAZ2B-H3K14Ac peptide displacement; note: nearly all actives have a fitted effect of over 60% in size
#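 In this displacement format the biotinylated H3(5-23) peptide acetylated at Lys14 serves as ligand at 50 nM, with BAZ2B at 50 nM in PBS pH 7.4 containing 0.01% Tween-20. Donor and acceptor beads are 10 ug/mL final.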
# JMJD2A Tudor – inhibitors of human JMJD2A Tudor domain; O75164; AlphaScreen JMJD2A-Tudor / H3K4me3 peptide binding; Potency, µM (series often up to 114 µM), usual class: inhibitors; actives 4.4% (n = 390,000); AID 504339; note: nearly all actives have a fitted effect of over 50% in size
# HP1b chromo inh – inhibitors of HP1-beta chromodomain binding to methylated histone tails | Potency, µM (doses to about 114 µM), hits mostly inhibitors | AID 540317 | P83916 | AlphaScreen HP1-beta / biotin-H3K9me3 peptide binding | actives 0.56% (n = 390,000); note: nearly all actives have a fitted effect of over 70% in size
#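 HP1-beta protein (50 nM final) preincubated 30 min at room temperature with biotinylated H3(1-18)K9me3 peptide (50 nM) in PBS pH 7.4, 0.01% Tween-20, then compound added for 30 min. AlphaScreen streptavidin donor/nickel chelate acceptor beads (10 ug/mL final), 30 min dark, luminescence read.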
# Sfp PPTase inh – inhibitors of Bacillus subtilis Sfp phosphopantetheinyl transferase. Q9F4F7. Biochemical Sfp PPTase activity, qHTS. Potency, µM, hits mostly inhibitors. actives 3.5% (n = 310,000);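 note: the enzyme is Sfp with the accession as filed and its product quenches rhodamine fluorescence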
#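 Compounds were incubated with enzyme (final 15 nM) for 15 min at room temperature before substrate addition started the reaction. Fluorescence at 525 nm excitation, 598 nm emission was recorded immediately and after 30 minutes.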
# Hits are given with their value; . = inactive; ? = inconclusive; / = no result given; ! = a repeat was not active; [ ] = remark or other dose. Hits are enriched below; roughly 12% of the tested compounds scored in any of these assays. Calls come from the whole dose curve; as a rule, active = well fitted curve in the direction sought with a large enough effect; inconclusive = small, poorly fitted or top-dose-only effect, or another doubt; inactive = no such curve, though single readings can be large; an effect the other way counts as inactive or inconclusive.
SMILES,PLK1 PBD inh,G9a block,BAZ2B block,JMJD2A Tudor,HP1b chromo inh,Sfp PPTase inh
CCOC(=O)c1cc(S(=O)(=O)N2CCN(c3cc(C)ccc3C)CC2)[nH]n1,/,4µM,50µM,.,.,/
COc1ccc2[nH]c(-c3ccc(C)cc3)cc(=O)c2c1,.,79.4µM,.,.,.,.
Cc1[nH][nH]c(=O)c1C=Nc1ccc(C(F)(F)F)cc1,.,.,.,.,.,.
CCOc1ccc(S(=O)(=O)N/N=C2/CCCC(=O)C2)cc1,.,10µM,.,.,.,.
COc1ccc(S(=O)(=O)N2CCOCC2)cc1NC(=O)CSc1ccc(F)cc1,.,.[12.7 µM],.,.,.,/
COc1cc(/C=C2/SC(=S)N(CCC(=O)Nc3ccc(C(=O)O)cc3)C2=O)cc(OC)c1OC,?,/,?,?,.,.
Cn1c(=O)c(-c2cc(F)cc(F)c2)nc2cnc(N3CCOCC3)nc21,/,.[0.501 µM],/,/,/,.
CCCCN(C=O)c1c(CC)nc2ccc(C(=O)N(C)Cc3ccccc3)cn12,.,/,/,/,/,/
CCNc1nc(C(=O)O)nc(N2CCOCC2)n1,.,3.98µM,8.91µM,0.794µM,.,79.4µM
COc1ccccc1NC(=O)CCCOc1cc(=O)n(C)c2ccccc12,/,.,.,.,.,/
Cc1ccc(N=Cc2c(O)c3ccccc3oc2=O)c(C)c1,.,.,.,.,.,.
CCCCc1ccc(C2C(C#N)=C(N)SC(N)=C2C#N)s1,/,?,50.1µM,/,/,56.2µM
C/C(=N\NC(=O)c1nnn(-c2nonc2N)c1CN(C)c1ccccc1)c1ccccc1O,.,.,2.24µM,14.1µM,.,.
CCCOc1ccc(/C=N/NC(=O)CN2CCCCC2)cc1,.,.,.,.,.,.
Cc1sc2nc(CN3CCOCC3)nc(Oc3ccc(NC(=O)c4ccco4)cc3)c2c1C,?,50µM!,.,.,.,89µM!
Cc1ccc(/C=C2\SC(=S)N(c3cccnc3)C2=O)cc1,.,.,?,.,.,.
CCOC(=O)c1cnc2c(OC)cccc2c1N1CCN(c2ccccc2OC)CC1,.,?,?,?,.,79µM
O=C(O)C(Cc1ccccc1)n1c(=S)[nH]c2ccccc2c1=O (centres undefined),?,?,.,14µM,.,.
CC1=C/C(=C\c2ccc3c(c2)OCO3)C(=O)S1,.,25µM,?,?,.,.
COc1ccc(C(=O)/C=C/NCc2ccc(F)cc2)cc1OC,.,50µM,.,.,.,.
COC(=O)C1=C(CN2CCc3ccccc32)NC(=O)NC1c1cc(C)ccc1C (centres undefined),.,?,50µM,?,.,?
Cn1c(=O)c2c(nc(N/N=C/c3cccs3)n2C)n(C)c1=O,.,?,.,.,.,.
Cc1ccc(C(C)C)c(OCC(O)CN2CC(C)OC(C)C2)c1 (centres undefined),.,.,.,.,.,.
Cc1ccc(OCC(=O)N2CCN(C(=O)CCC3CCCC3)CC2)cc1,.,.,.,.,.,.
CCCCCOC(=O)Nc1ccc(S(=O)(=O)Nn2cnnc2)cc1,?,.,.,89µM,.,.
SMILES,PLK1 PBD inh,G9a block,BAZ2B block,JMJD2A Tudor,HP1b chromo inh,Sfp PPTase inh
Cc1sc(N/N=C/c2cccs2)nc1-c1ccccc1,?,45µM,.,25µM,?,.
CCOC(=O)c1c(C)n(C)c2ccc(OC)c(NC(=O)CN3CCSCC3)c12,.,.[12.7 µM],.,.,.,.
COc1ccc(-n2c(=O)c3c4c(sc3n3c(=S)[nH]nc23)COC(C(C)C)C4)cc1 (centres undefined),.,8.91µM,.,?,.,.
Cc1cccc(-c2nsc(SCC(=O)NCc3ccc4c(c3)OCO4)n2)c1,.,.,.,.,.,.
COc1ccc(/C=C(\NC(=O)c2ccc(C)cc2)C(=O)NCCCn2ccnc2)cc1OC,.,.,50.1µM,.,.,.
CCc1cccc(OCCCCNCCCOC)c1,.,12.6µM,?,6.31µM,?,?
CCOc1cccc(/C=C/c2ccc3cccc(O)c3n2)c1OC,.,.[2.33 µM],.,.,.,79µM
CCCc1nnc(SCC(=O)NC2CC2)n1C,.,.,.,.,.,.
CCCCN(C(=O)c1ccc(N2CCCC2=O)cc1)c1c(N)n(CCC)c(=O)[nH]c1=O,.,.[12.7 µM],.,.,.,/
O=C(CNC(=O)c1ccccc1Cl)OC(C(=O)Nc1cc(C(F)(F)F)ccc1Cl)c1ccccc1 (centres undefined),/,/,/,.,/,/
N#Cc1nc(COc2ccccc2F)oc1NCc1ccc(F)cc1,.,35µM,?,.,.,.
COc1ccc(OC)c(NC(=O)c2cc(-c3ccc(Cl)s3)nc3ccccc23)c1,/,.,.,.,.,/
O=C1N=c2ccccc2=C1c1sc(Nc2cccc(O)c2)nc1O,.,?,56µM,?,.,.
Cc1ccc(Cn2c(C)c(CNCc3ccc(OC(C)C)cc3)c(C(=O)O)c2C)cc1,/,.,?,.,.,/
Cc1c(CNC2CCCCCC2)c(C(=O)O)c(C)n1Cc1cccc(Cl)c1,/,.,.,?,.,/
C=CCNC(=O)COC(=O)c1ccc(Sc2nncn2C)c([N+](=O)[O-])c1,?,.,.,.,.,.
CCOP(=O)(O)c1ccccc1OCCOCCOc1ccccc1P(=O)(O)OCC,.,56µM,?,?,.,.
CC(=O)Nc1ccc(C(=O)NNS(=O)(=O)c2ccc(C)cc2)cc1,.,20µM,50µM,.,.,.
O=C(Nc1ccc(F)c(Cl)c1)c1cc(S(=O)(=O)N2CCCc3ccccc32)ccc1F,/,.,.,.,.,/
CCOC(=O)c1ccc(-n2c(-c3ccco3)nc3ccccc3c2=O)cc1,.,.,.,.,.,.
COc1ccc(N2CCN(C(=O)CN(Cc3ccccc3)S(C)(=O)=O)CC2)cc1,.,50µM,.,.,.,.
CCc1ccc(NC(=O)Cn2c(=O)nc(-c3ccccc3F)c3cc(Cl)ccc32)cc1,/,.,.,.,.,/
COc1ccccc1CNC(=O)c1cc(-c2cc(F)ccc2OC(C)C)n[nH]1,.,/,/,/,/,/
COc1ccc(NC(=O)CSc2nnc(-c3ccccn3)n2N)cc1Cl,.,.,?,.,.,.
Cc1cc[n+](-c2[nH]c(=O)sc2/C=N/N=C(\[O-])c2ccccc2)cc1C,24µM,50µM,?,.,.,.
COc1ccc(C(=O)Oc2cc(C)c(CN3CCOCC3)cc2C)cc1OC,.,.,.,.,.,.
Cc1c(C)n(Cc2ccc(F)cc2)c2ccc(C(=O)NCCN3CCOCC3)cc12,.,50.1µM,50.1µM,?,.,.
CCOC(=O)c1sc2ncnc(N3CCN(c4ccc(OC)cc4)CC3)c2c1C,.,13µM,?,?,?,?
Cc1ccc2nc(/C(C#N)=C\c3ccc([N+](=O)[O-])o3)[nH]c2c1,.,.,.,.,.,.
